sEH activator: activators of human soluble epoxide hydrolase; purified human sEH enzymatic activity, activator screen; activation, % at 2 µM; hit rate 0.04% among 91,000; in the data active = activation above about 37%
Cav32 inh: human Cav3.2 channel inhibition, primary screen. Cav3.2-expressing cells, Fluo-4 calcium fluorescence FDSS; active compounds read low. B-score at 10 µM. hit rate 4% among 100,000. AID 449739;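 active = single-dose well whose peak fluorescence ratio is a statistical outlier from its plate by either plate-standardised score or position-corrected B-score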
PostGolgi ctrl: inhibits growth of the yeast control strain. efflux-deficient yeast background strain, growth absorbance A615, 16 h. inhibition, % at 10 µM. hit rate 5% among 98,000
sEH inhibitor: soluble epoxide hydrolase (human) inhibition; P34913; recombinant human sEH enzymatic activity assay; inhibition, % at 2 µM; hit rate 0.34% among 91,000; AID 707; in the data active = inhibition above about 80%
PostGolgi yeast: growth inhibition of a yeast mutant, post-Golgi transport screen; post-Golgi transport phenotypic cell assay; inhibition, % at 10 µM; hit rate 0.9% among 98,000; AID 739;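 also: yeast cells grown in 1536-well plates; yeast grown about 18 h at 30C before absorbance read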
* marks the source's active call; other numbers are inactive results; nt = not tested or not shown. Hits are enriched below; roughly 7.8% of the tested compounds scored in any of these assays. Rule as the data show it, unless noted: active = inhibition above about 30%; inactive = the rest.

SMILES	sEH activator	Cav32 inh	PostGolgi ctrl	sEH inhibitor	PostGolgi yeast
COc1ccc(CN2CCOCC2)cc1	-3	0.93	-3	5	-2
Cn1c(/C=C/c2ccc([N+](=O)[O-])o2)nc2ccccc2c1=O	7	-0.77	41*	-3	62*
Cc1ccc(C(C(=O)NC2CCCCC2)N(CCC(C)C)C(=O)CNC(=O)c2ccco2)o1 (centres undefined)	3	-4.7*	1	-2	0
Nc1nc2ccccc2nc1N	nt	-0.0094	5	nt	-10
CCOc1ccc(C2C(C(=O)c3cccs3)=C(O)C(=O)N2CCCn2ccnc2)cc1 (centres undefined)	10	nt	nt	-10	nt
Cn1c(NCc2ccco2)nc2c1c(=O)n(Cc1ccc(Br)cc1)c(=O)n2C	-3	-1.4	32*	-1	-6
O=C(c1ccc2c(=O)n(C3CCCC3)c(=S)[nH]c2c1)N1CCc2ccccc21	-4	-4.6*	99*	2	67*
CCn1c(SCC#N)nc2c(c1=O)C1(CCCC1)Cc1ccccc1-2	0	-6.9*	52*	0	0
CCOC(=O)CSC1=C(C#N)C(c2ccccc2)C(C(C)=O)=C(C)N1 (centres undefined)	-7	-1	6	7	4
CC(C)NC(=O)Cc1ccc(Br)cc1	-16	-0.0058	21	14	-1
CC1=C(CC/C(C)=N/NC(N)=S)C(C)(C)CCC1	-6	-1.8	nt	6	nt
OCCN1CCN(Cc2cccc(Oc3ccc(Cl)cc3)c2)CC1	-10	-0.075	44*	8	4
N#Cc1ccc(CSc2nnc(-c3cccc(S(=O)(=O)N4CCCCC4)c3)o2)cc1	16	-7.5*	20	-15	-10
Cc1cc(/C=N/n2cnnc2)c(C)n1-c1ccccc1	-3	0.62	4	6	8
COc1ccccc1-n1c(CNC(=O)c2ccco2)nnc1SCC(=O)Nc1ccc(F)cc1	9	-2.2	-6	-9	8
O=C(Nc1ccc(Cc2ccncc2)cc1)c1ccc(Cl)c([N+](=O)[O-])c1	-64	-8.7*	78*	63	67*
Cc1cc(/C=C2\SC(=Nc3ccccc3)NC2=O)c(C)n1-c1ccc(S(N)(=O)=O)cc1	1	0.022	8	0	-2
O=C(CSCc1cccc(Cl)c1)N1CCN(Cc2ccc3c(c2)OCO3)CC1	-18	-5.1*	28	17	48*
Cc1ccccc1Cn1cnc2c(cnn2C(C)(C)C)c1=O	-12	-2.6	1	12	8
COc1ccc2[nH]c(=O)c(-c3nnn(-c4ccc(Cl)nc4)n3)cc2c1	nt	-0.12	nt	nt	nt
CC[C@H](C)/C=C(C)/C=C/C1=CC2=CC(=O)[C@]3(C)OC(=O)[C@@H](C(C)=O)[C@@H]3C2=CO1	nt	-4*	nt	nt	nt
C#C[C@]1(O)CCC2C3CCC4=Cc5oncc5CC4(C)C3CCC21C (some centres undefined)	nt	-4.8*	nt	nt	nt
O=C(Nc1ccc(N2CCN(C(=O)c3ccco3)CC2)c(Cl)c1)c1cccs1	-31	-0.24	28	35	-7
COc1cccc(-c2nn(C)c3sc(C(=O)NCc4ccc(C)o4)cc23)c1	nt	-0.22	19	nt	11
CC1CCN(c2ccccc2NC(=S)NC(=O)c2cccs2)CC1	-18	-6.3*	16	17	-5
SMILES	sEH activator	Cav32 inh	PostGolgi ctrl	sEH inhibitor	PostGolgi yeast
O=C(c1ccccc1)N1CCN(S(=O)(=O)N2CCCCC2)CC1	-13	nt	44*	12	-6
CCCCOc1ccc2ccccc2c1C=O	-4	0.72	6	4	-4
Cc1ccc(-c2ccc(/C=C(\C#N)C(=O)Nc3cc(C)nn3-c3ccccc3)o2)cc1	13	-6.6*	8	-16	1
COc1ccc(C2NC(=S)NC3=C2CCc2cc(OC)ccc23)cc1 (centres undefined)	-3	-1.6	24	4	-18
Cc1onc(-c2c(F)cccc2Cl)c1C(=O)Nc1cccc2nsnc12	-2	0.11	42*	6	2
CN1CCC23c4ccccc4NC1C21CCN(C)C3Nc2ccccc21	nt	0.094	nt	nt	nt
CC(C(=O)NC1CCCC1)N(C(=O)c1ccc(-c2ccccc2)[nH]1)c1ccccc1F (centres undefined)	-19	-6*	19	21	22
Cc1ccc(N2CCN(S(=O)(=O)N3CCCCCC3)CC2)cc1Cl	-12	-1.5	0	10	31*
O=Nc1c(O)n(Cc2ccc(Cl)cc2Cl)c2ccccc12	14	0.13	65*	-15	34*
Cc1cc(Oc2ccccc2)nc(-c2ccccc2)n1	-5	-0.35	0	7	-10
O=C1c2cccc3c(Nc4ccccc4Cl)c([N+](=O)[O-])cc(c23)C(=O)N1CCO	5	-2.2	17	-6	45*
Cc1onc(-c2ccccc2Cl)c1C(=O)N1CCc2ccccc21	3	-0.25	34*	-4	-2
Cc1noc(C)c1CSc1nc2ccccc2nc1NS(=O)(=O)c1ccc(Cl)cc1	1	-8.1*	-1	-1	7
Cc1ccccc1C(=O)c1ccc2c(c1)n(C)c(=O)n2C	nt	0.86	3	nt	-1
Oc1ccccc1-c1cc(-c2ccccc2)no1	-3	0.14	43*	5	3
Cc1snc(S(=O)(=O)/C(C#N)=N/Nc2cccc(C(F)(F)F)c2)c1C#N	15	-6.2*	8	-14	0
COC(=O)c1cccc(NC(=O)CCCOc2cccc(C)c2)c1	-11	-2.3	16	6	-6
COc1ccc(NC(=O)CSc2nc3c(c(=O)n2-c2ccc(F)cc2)SCC3)cc1	1	0.63	9	-1	-8
CCc1nnc(NC(=O)CN2CCN(c3ccc(Cl)cc3)CC2)s1	1	nt	nt	3	nt
COc1ccc(S(=O)(=O)N2CCCN(Cc3cccc(F)c3)CC2)cc1	-12	0.27	45*	10	2
COc1cccc(NC(=O)N2CCN(c3cccc(C)c3)C(C)C2)c1 (centres undefined)	-8	-4.9*	6	9	18
COc1ccc(C=NCCCN2CCOCC2)cc1	3	-0.25	20	-3	5
CCOC(=O)CSC(C)C(=O)Nc1nnc(C(C)C)s1 (centres undefined)	nt	0.3	0	nt	1
CCC(=O)N1CCc2cc(S(=O)(=O)N3CCc4ccccc4C3)ccc21	17	0.23	-2	-16	1
Cn1ncc(Cl)c1C(=O)NC(=S)Nc1sc2c(c1C#N)CCCCC2	-5	-0.21	-5	8	-4
SMILES	sEH activator	Cav32 inh	PostGolgi ctrl	sEH inhibitor	PostGolgi yeast
COCCN(C(=O)c1ccco1)C(C(=O)NC1CCCC1)c1cccs1 (centres undefined)	0	0.0045	nt	4	nt
O=S(=O)(Nc1nc2ccccc2nc1NCc1ccco1)c1ccc(Cl)cc1	18	-4.8*	38*	-16	-8
O=C(Cn1nc(C(F)(F)F)c2c1CCCC2)Nc1ccc2c(c1)OCO2	-18	-4.9*	11	16	-5
O=C(NCc1nc2ccccc2[nH]1)c1cccs1	9	0.44	15	-5	-1
c1ccc(N2CCN(c3nc4ccccc4n4cnnc34)CC2)cc1	9	-2.5	23	-9	6
COC(=O)CSc1nnc(-c2ccncc2)o1	10	-0.41	-1	-12	2

Source: PubChem
